In PubChem BioAssay AID1851 (National Center for Advancing Translational Sciences (NCATS), 2009):
Where “and” joins values, the source holds several entries; their conditions need not be identical. Identical values can stand only once. The whole screen tested about 16,000 compounds, of which about 2,600 (16%) were called active. About 20% were inconclusive and are not listed. The call rests on the fitted dose curve; in most records, active means well fitted curve in the direction sought with a large enough effect; inconclusive means small, poorly fitted or top-dose-only effect, or effect the other way; inactive means no such curve, though single readings can be large or run the other way. Only a sample is shown. Some structures have more than one record in an assay (separate samples or runs), and their calls can disagree.

biological target: Cytochrome P450 2D6 (Homo sapiens) (UniProt P10635); assay: Cytochrome panel assay with activity outcomes; conditions: recombinant CYP, pro-luciferin dealkylation, luminescence, p450-cyp2d6; series mostly up to 57.1 µM; activity, negative = inhibition: at the top concentration
Sequence (P10635 whole entry, looked up): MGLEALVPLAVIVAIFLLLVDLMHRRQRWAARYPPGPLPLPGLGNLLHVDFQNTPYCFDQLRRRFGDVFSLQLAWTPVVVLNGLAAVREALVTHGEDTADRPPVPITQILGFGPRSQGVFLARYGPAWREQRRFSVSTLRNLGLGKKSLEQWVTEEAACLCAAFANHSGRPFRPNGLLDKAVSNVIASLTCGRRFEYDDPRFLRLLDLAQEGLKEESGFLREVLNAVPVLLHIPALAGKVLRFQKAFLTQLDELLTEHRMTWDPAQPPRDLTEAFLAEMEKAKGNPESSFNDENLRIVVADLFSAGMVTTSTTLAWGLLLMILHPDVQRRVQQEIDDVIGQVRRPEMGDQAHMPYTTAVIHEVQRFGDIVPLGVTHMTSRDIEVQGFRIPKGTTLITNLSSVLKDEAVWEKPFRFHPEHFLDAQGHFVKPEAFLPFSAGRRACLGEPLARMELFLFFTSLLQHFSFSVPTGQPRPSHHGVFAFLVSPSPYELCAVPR
On the % scale 0 is the no-effect control and ±100 the full control effect.

| SMILES | activity, negative = inhibition | AC50 |
| --- | --- | --- |
| COc1cc2c3cc1Oc1c(OC)c(OC)cc4c1[C@@H](Cc1ccc(O)c(c1)Oc1ccc(cc1)C[C@@H]3N(C)CC2)CN(C)C4 | 2.38% [at 11.4 µM] (inactive) |  |
| CCOc1ccccc1/C=C(\C#N)C(N)=O | 1.77% [at 11.4 µM] (inactive) |  |
| CCCCC/C=C\C[C@H](O)/C=C\c1cccc(C[C@H](O)CCCCO)n1 | -6.38% (inactive) |  |
| CCCCOC(=O)CCc1c(C)[nH]c(=O)c(C#N)c1C | -6.68% (inactive) |  |
| CC1CC(=O)c2cnc(N)nc2C1 (stereo unspecified) | -2.38% (inactive) |  |
| CC(=O)Nc1c(C)nn(-c2ccc(C)c(C)c2)c1C | -12.7% (inactive) |  |
| Nc1cc(-c2nn[nH]n2)ccc1F | -3.01% (inactive) |  |
| COCCn1c(=S)[nH]c2cc(C(=O)NC(C)C)ccc2c1=O | 18.7% (inactive) |  |
| O=c1onc(-c2cccs2)n1Cc1ccccc1 |  | 11.2 µM (active) |
| CC(=O)OC[C@@H]1O[C@H](C/C=N\O[C@@H](C)c2cn([C@H](CO)Cc3ccccc3)nn2)C=C[C@@H]1OC(C)=O | 6.63% [at 11.4 µM] (inactive) and -11.6% [at 11.4 µM] (inactive) |  |
| Cc1cc2nc([C@H](C)C(=O)c3ccc(Cl)cc3)c(=O)[nH]c2cc1C | -4.99% [at 11.4 µM] (inactive) |  |
| O=C(CSc1nnc2c(n1)[nH]c1ccc(F)cc12)OCc1ccccc1 | 2.72% (inactive) |  |
| CC(=O)N(C)c1nnc(-c2cnccn2)s1 | -3.93% (inactive) |  |
| O=C(Cn1cccc1)NC1CCCCCC1 | 5.48% (inactive) |  |
| COc1ccc(C2=C(C#N)C(=O)OC2)cc1 | -1.14% (inactive) |  |
| Cc1cc(OC(=O)c2ccccc2Br)cc(=O)n1C | -19.7% (inactive) |  |
| CCN(CC)C(=O)C1CCN(S(=O)(=O)c2ccc3oc4ccccc4c3c2)CC1 | -29.4% (inactive) |  |
| COc1cccc(NC(=O)Cc2c(C(=O)O)[nH]c3ccccc23)c1 | 28.7% (inactive) |  |
| Cc1[nH]n(C(C)(C)C)c(=O)c1Sc1ccc(Cl)cc1 | -25.3% (inactive) |  |
| COc1ccccc1/C=C/C=N/N1CCN(Cc2cccc3ccccc23)CC1 |  | 7.94 µM (active) |
| NC(=O)c1ccc(-c2ncc(-c3ccccc3)o2)cc1 | -17% (inactive) |  |
| CCOc1ccc(C2=Nn3c(nnc3-c3ccco3)SC2)cc1 | -6.18% (inactive) |  |
| CN1CCN(CCC=C2c3ccccc3Sc3ccc(S(=O)(=O)N(C)C)cc32)CC1 |  | 31.6 µM (active) |

| SMILES | activity, negative = inhibition | AC50 |
| --- | --- | --- |
| Cc1cnc(CNc2ccnc(-c3ccc(N(C)C)cc3)n2)cn1 | -5.57% (inactive) |  |
| COc1cccc(Cn2c(=O)c(-c3cn(C)c4ccccc34)nc3cncnc32)c1 | 0.612% (inactive) |  |
| COc1ccc2c(c1)-c1c(sn(-c3ccc(OC)c(OC)c3)c1=S)C(C)(C)N2 | 21.3% (inactive) |  |
| Fc1ccccc1OCCCCCCN1CCCC1 |  | 14.1 µM (active) |
| Cc1ccc([N+](=O)[O-])cc1N=C(c1cccc([N+](=O)[O-])c1)N1CCOCC1 | -24.8% (inactive) |  |
| CN(C)Cc1ccccc1-c1nc(NC2CC2)c2ccccc2n1 |  | 3.98 µM (active) |
| COc1cc(C2C(C#N)=C(N)N(c3sc4c(c3C#N)CCCC4)C3=C2C(=O)CC(C)(C)C3)cc(OC)c1OC (stereo unspecified) | 9.61% (inactive) |  |
| O=[N+]([O-])c1ccc(N2CCN(CCOc3nonc3-c3ccccc3)CC2)c(Cl)c1 |  | 0.112 µM (active) |
| N=C(N)SCCSC(=N)N | 5.17% [at 11.4 µM] (inactive) |  |
| CCOC(=O)C1=C[C@@]2(CC)CCCN3CCc4c(n1c1ccccc41)[C@H]32 |  | 6.31 µM (active) and inactive |
| CCOC(=O)N/N=C1/C[C@@H](O)[C@@H](O)[C@@H]2[C@@H]3C(=O)N(Cc4ccccc4)C(=O)[C@H]3CC[C@H]12 | 9.96% [at 11.4 µM] (inactive) |  |
| O=C(CN1C(=O)NC2(CCCCCC2)C1=O)N1CCN(S(=O)(=O)c2ccc(Cl)cc2)CC1 | -19.7% (inactive) |  |
| O=C(c1ccncc1)N1CCC2(CC1)CCN(C(c1ccccc1)c1ccccc1)CC2 |  | 3.16 µM (active) |
| Cc1ccc2c(c1)C1(SCCS1)C(=O)N2 | -11.7% (inactive) |  |
| Cc1ccc(-n2c(SCC(=O)NCc3ccco3)nc3sc4c(c3c2=O)CC(C)(C)SC4)cc1 |  | 2.82 µM (active) |
| Cn1c(N)c(N=Nc2ccc(S(N)(=O)=O)cc2)c(=O)n(C)c1=O | 5.11% [at 11.4 µM] (inactive) |  |
| O=c1c(-c2ccccc2)nc2cncnc2n1Cc1ccccc1Cl | -6.57% (inactive) |  |
| O=C(CCN1CCc2ccccc2C1)Nc1ccc(F)cc1 |  | 2.24 µM (active) |
| Cc1cc(C)c(C#N)c(OCC(=O)c2ccc(Br)cc2)n1 | -21.2% (inactive) |  |
| COc1ccc2[nH]cc(CCNc3ncnc4ccc(-c5ccccc5OC)cc34)c2c1 |  | 3.98 µM (active) |
| COCCNC(=O)c1cn(Cc2c(F)cccc2Cl)nn1 | 11.7% (inactive) |  |
| N#CC(c1ccc(Cl)cc1)c1nc2ccccc2nc1C(F)(F)F (stereo unspecified) | -19.3% (inactive) |  |
| Cc1cccc(-n2c(=O)c3c(n4cnnc24)-c2ccccc2CC32CCCCC2)c1 | -15.5% (inactive) |  |
